Experimental data taken from PubChem BioAssay AID488840 (Broad Institute, 2010).
Hit rate of the full screen: of about 1,400 compounds, about 45 (3%) were called active.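 Rule for the calls: active = half-maximal dose of signal decrease from fit no higher than ten times the top valid tested dose; inconclusive = fit invalid, or curve flat with 30 to 70% inhibition; inactive = the rest.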 Only a sample is shown. Measured potencies and affinities stand elsewhere.

The compounds below were run against Lysine-specific demethylase 4A (Homo sapiens) (UniProt O75164) (assay: JMJD2A histone demethylase inhibitors, dose response, selectivity assay for GASC-1 inhibitor project, biochemical, DELFIA europium, cherry-picked samples (AID 488840;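 note: europium signal reports the dimethyl H3K9 product detected by antibody so inhibitors lower it; 0% = median of neutral control wells and -100% = median of positive control wells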)). Conditions: GST-JMJD2A(1-420) H3K9me3 demethylation; series mostly up to 6 µM; activity change, negative = inhibition: at the top concentration.
Lysine-specific demethylase 4A (Homo sapiens), sequence (O75164 whole entry, looked up): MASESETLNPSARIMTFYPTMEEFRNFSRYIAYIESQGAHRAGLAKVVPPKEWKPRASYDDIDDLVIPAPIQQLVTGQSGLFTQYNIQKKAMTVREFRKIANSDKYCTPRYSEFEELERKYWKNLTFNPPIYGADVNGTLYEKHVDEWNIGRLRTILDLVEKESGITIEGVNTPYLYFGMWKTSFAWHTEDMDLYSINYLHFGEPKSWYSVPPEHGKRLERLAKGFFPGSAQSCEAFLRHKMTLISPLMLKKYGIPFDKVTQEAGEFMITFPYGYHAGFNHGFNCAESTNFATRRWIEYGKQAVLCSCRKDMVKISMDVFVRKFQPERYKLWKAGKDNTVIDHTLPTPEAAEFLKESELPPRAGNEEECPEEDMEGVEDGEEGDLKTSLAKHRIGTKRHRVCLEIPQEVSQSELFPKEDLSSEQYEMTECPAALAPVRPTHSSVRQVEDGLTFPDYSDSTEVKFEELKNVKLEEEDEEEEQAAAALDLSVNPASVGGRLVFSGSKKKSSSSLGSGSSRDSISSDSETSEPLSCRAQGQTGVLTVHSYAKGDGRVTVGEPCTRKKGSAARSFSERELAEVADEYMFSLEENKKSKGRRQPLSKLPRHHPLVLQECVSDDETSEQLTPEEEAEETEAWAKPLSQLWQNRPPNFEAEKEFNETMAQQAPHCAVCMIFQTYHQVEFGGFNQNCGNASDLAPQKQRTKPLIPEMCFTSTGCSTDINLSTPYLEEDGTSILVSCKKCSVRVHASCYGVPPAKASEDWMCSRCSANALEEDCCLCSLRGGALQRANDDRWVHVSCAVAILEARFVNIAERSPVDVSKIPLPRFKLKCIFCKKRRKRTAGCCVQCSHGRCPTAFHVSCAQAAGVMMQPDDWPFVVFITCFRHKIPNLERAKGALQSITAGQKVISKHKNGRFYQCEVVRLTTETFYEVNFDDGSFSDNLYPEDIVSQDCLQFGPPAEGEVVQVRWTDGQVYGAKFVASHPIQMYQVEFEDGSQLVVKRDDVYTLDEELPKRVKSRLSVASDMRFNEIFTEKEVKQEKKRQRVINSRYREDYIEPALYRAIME

Activity change, negative = inhibition, inactive:
COc1ccc(/C=N/n2c(=O)[nH]c3c([nH]c4ccc(Br)cc43)c2=O)cc1CN1CCOCC1 2.87%
COc1ccc(S(=O)(=O)N(C)C[C@H]2Oc3ccc(NC(=O)Cn4cnnn4)cc3C(=O)N([C@H](C)CO)C[C@@H]2C)cc1 -2.83%
C=CCNCCOc1cccc(Br)c1 -3.77%
O=C(NCc1ccccn1)c1cn(Cc2ccccc2)nn1 -6.48%
CC(=O)Nc1ccc(NC(=O)Cn2cnc3c(cnn3C(C)(C)C)c2=O)cc1 -13.6%
Cc1ccc(S(=O)(=O)N2[C@@H](c3ccc(C#N)cc3)C(C(=O)O)=C[C@H]2C(C)(C)C)cc1 -3.84%
CC[C@@]1(C(=O)OC)N[C@H](CN(C)C(=O)Nc2ccc(Cl)cc2)[C@@H]2C(=O)N(Cc3ccccc3)C(=O)[C@@H]21 3.72%
O=C(c1cc2ccccc2oc1=O)N1CCN(CCc2ccccc2)CC1 1.84%
Cc1cccc(OCc2nnc(SCC(=O)Nc3cccc(C(=O)N4CCOCC4)c3)o2)c1C -0.255%
N=c1n(CC(=O)c2cccc([N+](=O)[O-])c2)c2ccccc2n1Cc1ccccc1 1.29%
Nc1cccc(C(=O)Nc2ccco2)c1 -3.86%
COc1cc2[nH]c(=O)n(CCCCCC(=O)NCCCN3CCCC3=O)c(=O)c2cc1OC 1.66%
CC(=O)c1sc(NC(=O)c2ccc(C)cc2)nc1C -7.38%
Cc1ccc(CNC(=O)Cc2ccc(-c3ccccc3)cc2)cc1 6.79%
CCN1CCC(=NNC(=O)c2ccc(C)c([N+](=O)[O-])c2)CC1 0.261%
Cc1ccc(C2CC(c3ccccc3)=NN2C(=S)Nc2ccccc2)o1 (centres undefined) 3.02%
CC(C)C[C@H](NC(=O)N1CCCCCC1)C(=O)O 0.718%
O=C(NNC(=O)c1cccs1)c1ccc([N+](=O)[O-])cc1 -5.67%
CC1=NN(C(N)=S)C(=O)C1N=Nc1c(C)cc(C)cc1C (centres undefined) 3.02%
C=CCn1c(O)c(N=Nc2ccccc2C)c2ccccc21 -6.46%
Cc1ccccc1CNc1nnnn1C -0.727%
COC(=O)c1cc(NC(=O)CSc2nncn2C)cc(C(=O)OC)c1 0.678%
COC(C/C=C\[C@H](O)[C@H](C)OCc1ccccc1)OC 2.1%
CC(C)(C)OC(=O)C[C@@H]1C/C=C\C[C@H](CC(=O)N[C@H](CO)Cc2ccccc2)C(=O)N[C@@H](Cc2ccccc2)COC1=O 0.0527%
C[C@H](CO)N1C[C@H](C)[C@@H](CN(C)Cc2ccc(Cl)c(Cl)c2)Oc2c(NS(=O)(=O)c3cn(C)cn3)cccc2C1=O -0.723%
CCOCCCNC(=O)c1c[nH]c2ccc(C)cc2c1=O 0.456%
Cc1ccccc1CN1C(=O)C(O)(CC(=O)c2ccncc2)c2ccccc21 (centres undefined) -4.55%
Cc1ccc(CNC(=O)[C@@H](NC(=O)Cc2ccccc2)C(C)C)cc1 2.23%
O=C(Cc1ccccc1)NC1(O)C(=O)c2ccccc2C1=O -4.47%
COc1ccc(OCC(=O)N/N=C/C(C)=C/c2ccco2)c(Br)c1 -1.99%
COc1ccc(OC)c(/C=C2\SC(=S)N(Cc3cccnc3)C2=O)c1 0.643%
COc1ccccc1N1CCN(C(=O)CSc2nc(C)cc(=O)[nH]2)CC1 -2.92%
COc1ccc(-c2nnc(SC(C)C(=O)NCc3ccc4c(c3)OCO4)n2Cc2ccco2)cc1 (centres undefined) 5.3%
CCN(CC)C(=O)N1CCc2ccccc2C1CN1C(=O)c2ccccc2C1=O (centres undefined) -1.77%
C=CCc1c(C)nc(SC(C)C)[nH]c1=O -9.55%
O=C(Cn1cnc2c(OCc3ccccc3)ncnc21)N1CCN(c2ccccn2)CC1 -3.78%
CC(C)(O)[C@H](O)Cc1cc2ccc(=O)oc2cc1O[C@@H]1O[C@H](CO)[C@@H](O)[C@H](O)[C@H]1O -0.509%
CC(=O)c1ccc(O[C@@H]2O[C@H](CO)[C@@H](O)[C@H](O)[C@H]2O)cc1 -4.17%
COC(C(=O)Nc1ccc(NC(=O)C(OC)c2ccccc2)cc1)c1ccccc1 (centres undefined) 3.15%
